The results in this text go back to ChEMBL document CHEMBL1961873, “Compounds: GSK PKIS; Assays: Nanosyn kinase panel” (2012).

Experiment [1] concerns the target Tyrosine-protein kinase CSK (Homo sapiens) (UniProt P41240). The settings on record: at 1 µM.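 Further: each value is an averaged inhibition reading.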
The target in experiment [2] is T1, Discoidin domain-containing receptor 2 (Homo sapiens) (UniProt Q16832).
T1 sequence (whole entry): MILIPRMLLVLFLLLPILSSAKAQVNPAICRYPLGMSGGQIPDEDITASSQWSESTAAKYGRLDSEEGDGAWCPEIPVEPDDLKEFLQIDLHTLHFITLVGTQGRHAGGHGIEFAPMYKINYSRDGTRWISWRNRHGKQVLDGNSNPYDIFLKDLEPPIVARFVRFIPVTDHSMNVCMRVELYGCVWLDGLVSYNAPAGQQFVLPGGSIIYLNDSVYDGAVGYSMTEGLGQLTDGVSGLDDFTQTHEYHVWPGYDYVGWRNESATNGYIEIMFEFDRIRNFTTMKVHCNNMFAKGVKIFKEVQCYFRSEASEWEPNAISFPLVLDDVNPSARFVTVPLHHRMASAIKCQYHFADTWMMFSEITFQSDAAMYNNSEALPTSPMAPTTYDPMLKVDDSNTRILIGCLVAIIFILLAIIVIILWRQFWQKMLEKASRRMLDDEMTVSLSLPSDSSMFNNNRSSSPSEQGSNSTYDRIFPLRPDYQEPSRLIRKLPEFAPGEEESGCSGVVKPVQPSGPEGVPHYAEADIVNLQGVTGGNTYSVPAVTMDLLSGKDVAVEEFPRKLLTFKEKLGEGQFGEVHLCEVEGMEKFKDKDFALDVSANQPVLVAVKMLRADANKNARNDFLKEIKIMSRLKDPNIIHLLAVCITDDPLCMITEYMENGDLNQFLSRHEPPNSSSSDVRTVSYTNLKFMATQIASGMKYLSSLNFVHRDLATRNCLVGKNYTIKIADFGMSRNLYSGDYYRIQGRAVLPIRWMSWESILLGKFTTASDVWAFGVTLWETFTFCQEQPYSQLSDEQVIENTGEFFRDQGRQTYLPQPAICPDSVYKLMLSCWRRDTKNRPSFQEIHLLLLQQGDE
Conditions: at 0.1 µM.

Experiment [3] concerns the target T1, Discoidin domain-containing receptor 2 (Homo sapiens). The settings on record: at 1 µM.
Experiment [4] addresses Epidermal growth factor receptor (Homo sapiens) (UniProt P00533). The settings on record: at 0.1 µM.
The target is the same in experiment [5]. Conditions: at 1 µM.
Experiment [6] deals with Epidermal growth factor receptor (Homo sapiens), P00533 [L858R]. Conditions: at 0.1 µM.
Experiment [7] has the same test system. Conditions: at 1 µM.
The test system of experiment [8] is Epidermal growth factor receptor (Homo sapiens), P00533 [L861Q]. Conditions: at 0.1 µM.
The test system is the same in experiment [9]. Conditions: at 1 µM.
In experiment [10] the test system is Epidermal growth factor receptor (Homo sapiens), P00533 [T790M]. The settings on record: at 0.1 µM.
Experiment [11] shares this test system. The settings on record: at 1 µM.
Experiment [12] concerns Epidermal growth factor receptor (Homo sapiens), P00533 [L858R,T790M]. The settings on record: at 0.1 µM.
Experiment [13] has the same test system. Conditions: at 1 µM.
Experiment [14] has as its target Ephrin type-A receptor 2 (Homo sapiens) (UniProt P29317). Conditions: at 0.1 µM.
The target is the same in experiment [15]. The settings on record: at 1 µM.
The target of experiment [16] is T2, Ephrin type-A receptor 3 (Homo sapiens) (UniProt P29320).
T2 sequence (whole entry): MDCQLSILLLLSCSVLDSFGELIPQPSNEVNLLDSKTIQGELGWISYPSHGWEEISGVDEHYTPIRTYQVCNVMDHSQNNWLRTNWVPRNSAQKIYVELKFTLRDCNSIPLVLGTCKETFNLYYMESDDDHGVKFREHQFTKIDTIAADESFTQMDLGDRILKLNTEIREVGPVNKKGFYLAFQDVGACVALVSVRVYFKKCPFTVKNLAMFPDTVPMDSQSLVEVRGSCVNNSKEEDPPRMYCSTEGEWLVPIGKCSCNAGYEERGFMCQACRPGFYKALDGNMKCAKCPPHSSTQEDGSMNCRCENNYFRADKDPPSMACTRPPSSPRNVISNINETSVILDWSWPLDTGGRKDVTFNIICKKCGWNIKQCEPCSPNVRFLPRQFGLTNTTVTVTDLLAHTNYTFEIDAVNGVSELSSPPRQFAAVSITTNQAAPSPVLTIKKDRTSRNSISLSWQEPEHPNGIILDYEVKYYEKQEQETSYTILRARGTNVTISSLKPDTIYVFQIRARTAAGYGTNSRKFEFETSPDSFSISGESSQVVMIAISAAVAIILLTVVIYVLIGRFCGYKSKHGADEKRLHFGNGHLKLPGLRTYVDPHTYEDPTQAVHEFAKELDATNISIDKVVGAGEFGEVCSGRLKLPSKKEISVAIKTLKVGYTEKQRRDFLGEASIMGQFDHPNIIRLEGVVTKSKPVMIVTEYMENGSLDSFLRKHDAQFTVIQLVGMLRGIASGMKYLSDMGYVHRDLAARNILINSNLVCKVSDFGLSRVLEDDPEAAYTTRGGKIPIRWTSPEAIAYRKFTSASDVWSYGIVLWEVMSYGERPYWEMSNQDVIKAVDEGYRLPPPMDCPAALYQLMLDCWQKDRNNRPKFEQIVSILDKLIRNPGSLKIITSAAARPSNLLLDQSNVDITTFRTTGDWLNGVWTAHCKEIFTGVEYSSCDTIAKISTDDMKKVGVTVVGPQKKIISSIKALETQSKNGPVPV
The settings on record: at 0.1 µM.

In experiment [17] the target is T2, Ephrin type-A receptor 3 (Homo sapiens). The settings on record: at 1 µM.
Experiment [18] addresses Ephrin type-A receptor 4 (Homo sapiens) (UniProt P54764). The settings on record: at 0.1 µM.
Experiment [19] has the same target. The settings on record: at 1 µM.
Experiment [20] concerns the target T3, Ephrin type-B receptor 2 (Homo sapiens) (UniProt P29323).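 Further: reported as mean inhibition of EPHB2, from the GSK PKIS dataset.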
T3 sequence (whole entry): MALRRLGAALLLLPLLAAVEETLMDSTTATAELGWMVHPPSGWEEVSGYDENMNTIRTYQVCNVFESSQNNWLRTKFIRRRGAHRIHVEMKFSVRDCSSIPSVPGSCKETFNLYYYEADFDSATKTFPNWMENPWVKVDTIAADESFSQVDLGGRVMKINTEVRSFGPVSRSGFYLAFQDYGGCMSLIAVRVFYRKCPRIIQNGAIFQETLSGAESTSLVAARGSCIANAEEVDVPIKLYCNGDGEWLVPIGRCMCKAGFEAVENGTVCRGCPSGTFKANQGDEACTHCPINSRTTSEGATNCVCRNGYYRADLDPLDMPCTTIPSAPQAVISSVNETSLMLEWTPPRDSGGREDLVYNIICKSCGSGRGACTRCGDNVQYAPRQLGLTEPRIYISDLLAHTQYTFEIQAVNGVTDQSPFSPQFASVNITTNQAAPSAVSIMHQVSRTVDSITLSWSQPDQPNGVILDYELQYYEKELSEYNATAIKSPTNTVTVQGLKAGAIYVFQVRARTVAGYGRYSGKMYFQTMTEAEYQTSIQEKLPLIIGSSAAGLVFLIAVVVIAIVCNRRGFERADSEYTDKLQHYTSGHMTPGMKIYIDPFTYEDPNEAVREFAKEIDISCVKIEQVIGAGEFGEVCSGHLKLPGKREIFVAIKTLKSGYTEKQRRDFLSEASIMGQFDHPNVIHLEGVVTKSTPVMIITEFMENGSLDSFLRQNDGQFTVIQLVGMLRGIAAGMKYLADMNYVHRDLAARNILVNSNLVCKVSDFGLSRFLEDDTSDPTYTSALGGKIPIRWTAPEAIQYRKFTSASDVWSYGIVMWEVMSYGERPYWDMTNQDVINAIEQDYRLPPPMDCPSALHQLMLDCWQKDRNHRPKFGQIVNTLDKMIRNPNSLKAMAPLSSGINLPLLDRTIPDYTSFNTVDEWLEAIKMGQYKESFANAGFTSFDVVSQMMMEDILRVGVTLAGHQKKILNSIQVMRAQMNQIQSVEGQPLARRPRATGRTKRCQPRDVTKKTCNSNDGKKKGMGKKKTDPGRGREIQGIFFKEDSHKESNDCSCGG
Conditions: at 0.1 µM.

Chain of Epidermal growth factor receptor (Homo sapiens), P00533 [L858R,T790M] (P00533 whole entry T790M/L858R, looked up): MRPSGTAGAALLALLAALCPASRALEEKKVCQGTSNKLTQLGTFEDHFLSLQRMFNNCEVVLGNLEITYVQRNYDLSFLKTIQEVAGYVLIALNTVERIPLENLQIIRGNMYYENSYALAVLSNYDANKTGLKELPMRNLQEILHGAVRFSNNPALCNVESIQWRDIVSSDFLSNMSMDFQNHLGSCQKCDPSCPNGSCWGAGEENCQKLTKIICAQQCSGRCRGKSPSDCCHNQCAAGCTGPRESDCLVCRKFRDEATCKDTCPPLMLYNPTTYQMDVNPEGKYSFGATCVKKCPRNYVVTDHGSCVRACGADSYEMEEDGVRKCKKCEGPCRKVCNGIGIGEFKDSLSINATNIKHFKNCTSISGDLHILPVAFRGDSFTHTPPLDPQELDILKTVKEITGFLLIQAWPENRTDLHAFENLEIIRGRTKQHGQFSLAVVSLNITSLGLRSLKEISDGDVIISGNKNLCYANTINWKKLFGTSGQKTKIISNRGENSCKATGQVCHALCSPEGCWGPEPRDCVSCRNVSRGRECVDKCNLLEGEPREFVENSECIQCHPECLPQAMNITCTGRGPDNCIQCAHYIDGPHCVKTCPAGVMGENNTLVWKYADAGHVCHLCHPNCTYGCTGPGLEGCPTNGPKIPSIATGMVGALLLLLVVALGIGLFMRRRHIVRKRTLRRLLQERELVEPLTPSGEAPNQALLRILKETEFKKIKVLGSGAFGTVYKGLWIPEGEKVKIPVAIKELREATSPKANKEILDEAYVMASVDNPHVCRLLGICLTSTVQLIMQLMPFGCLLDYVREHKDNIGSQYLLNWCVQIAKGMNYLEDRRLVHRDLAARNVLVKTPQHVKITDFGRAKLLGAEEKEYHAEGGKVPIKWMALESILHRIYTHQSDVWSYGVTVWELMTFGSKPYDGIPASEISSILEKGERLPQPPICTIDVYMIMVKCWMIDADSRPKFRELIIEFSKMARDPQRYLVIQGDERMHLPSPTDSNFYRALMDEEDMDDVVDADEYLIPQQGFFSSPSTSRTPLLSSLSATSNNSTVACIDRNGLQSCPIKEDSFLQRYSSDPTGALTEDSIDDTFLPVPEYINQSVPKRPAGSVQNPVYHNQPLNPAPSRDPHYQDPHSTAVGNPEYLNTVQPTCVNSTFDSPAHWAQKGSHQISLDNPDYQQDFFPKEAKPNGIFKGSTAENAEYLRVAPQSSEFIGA
Chain of Epidermal growth factor receptor (Homo sapiens), P00533 [L858R] (P00533 whole entry L858R): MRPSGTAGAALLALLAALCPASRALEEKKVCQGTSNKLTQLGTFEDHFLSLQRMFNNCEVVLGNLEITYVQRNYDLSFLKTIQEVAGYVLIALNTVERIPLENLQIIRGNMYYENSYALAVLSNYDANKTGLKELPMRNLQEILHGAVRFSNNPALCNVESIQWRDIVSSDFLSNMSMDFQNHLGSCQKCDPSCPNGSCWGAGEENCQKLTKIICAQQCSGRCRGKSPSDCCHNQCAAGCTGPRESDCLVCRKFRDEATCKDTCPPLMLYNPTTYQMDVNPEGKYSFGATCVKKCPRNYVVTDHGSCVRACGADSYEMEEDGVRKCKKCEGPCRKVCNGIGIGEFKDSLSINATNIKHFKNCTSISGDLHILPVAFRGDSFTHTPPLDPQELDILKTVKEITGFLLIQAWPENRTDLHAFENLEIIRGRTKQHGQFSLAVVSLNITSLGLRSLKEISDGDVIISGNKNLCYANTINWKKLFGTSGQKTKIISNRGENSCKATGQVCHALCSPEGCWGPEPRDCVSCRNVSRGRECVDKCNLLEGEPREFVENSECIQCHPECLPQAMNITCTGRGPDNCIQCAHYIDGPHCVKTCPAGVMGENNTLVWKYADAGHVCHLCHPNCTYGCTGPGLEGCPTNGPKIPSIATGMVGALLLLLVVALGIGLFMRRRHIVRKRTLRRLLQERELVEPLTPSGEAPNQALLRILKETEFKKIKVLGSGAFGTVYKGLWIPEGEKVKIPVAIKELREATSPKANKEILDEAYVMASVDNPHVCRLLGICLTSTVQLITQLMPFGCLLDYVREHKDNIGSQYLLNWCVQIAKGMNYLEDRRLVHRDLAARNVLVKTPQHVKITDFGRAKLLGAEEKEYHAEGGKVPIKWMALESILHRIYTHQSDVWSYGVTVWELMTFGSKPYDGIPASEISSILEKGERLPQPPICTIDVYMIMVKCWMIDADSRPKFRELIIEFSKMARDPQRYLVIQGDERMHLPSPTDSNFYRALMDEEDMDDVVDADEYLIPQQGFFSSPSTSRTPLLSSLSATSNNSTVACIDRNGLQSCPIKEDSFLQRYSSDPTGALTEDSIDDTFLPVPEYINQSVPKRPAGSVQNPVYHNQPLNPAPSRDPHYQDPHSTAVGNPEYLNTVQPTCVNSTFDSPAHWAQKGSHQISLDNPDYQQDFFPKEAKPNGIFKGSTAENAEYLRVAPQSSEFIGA
Chain of Epidermal growth factor receptor (Homo sapiens) (P00533 whole entry): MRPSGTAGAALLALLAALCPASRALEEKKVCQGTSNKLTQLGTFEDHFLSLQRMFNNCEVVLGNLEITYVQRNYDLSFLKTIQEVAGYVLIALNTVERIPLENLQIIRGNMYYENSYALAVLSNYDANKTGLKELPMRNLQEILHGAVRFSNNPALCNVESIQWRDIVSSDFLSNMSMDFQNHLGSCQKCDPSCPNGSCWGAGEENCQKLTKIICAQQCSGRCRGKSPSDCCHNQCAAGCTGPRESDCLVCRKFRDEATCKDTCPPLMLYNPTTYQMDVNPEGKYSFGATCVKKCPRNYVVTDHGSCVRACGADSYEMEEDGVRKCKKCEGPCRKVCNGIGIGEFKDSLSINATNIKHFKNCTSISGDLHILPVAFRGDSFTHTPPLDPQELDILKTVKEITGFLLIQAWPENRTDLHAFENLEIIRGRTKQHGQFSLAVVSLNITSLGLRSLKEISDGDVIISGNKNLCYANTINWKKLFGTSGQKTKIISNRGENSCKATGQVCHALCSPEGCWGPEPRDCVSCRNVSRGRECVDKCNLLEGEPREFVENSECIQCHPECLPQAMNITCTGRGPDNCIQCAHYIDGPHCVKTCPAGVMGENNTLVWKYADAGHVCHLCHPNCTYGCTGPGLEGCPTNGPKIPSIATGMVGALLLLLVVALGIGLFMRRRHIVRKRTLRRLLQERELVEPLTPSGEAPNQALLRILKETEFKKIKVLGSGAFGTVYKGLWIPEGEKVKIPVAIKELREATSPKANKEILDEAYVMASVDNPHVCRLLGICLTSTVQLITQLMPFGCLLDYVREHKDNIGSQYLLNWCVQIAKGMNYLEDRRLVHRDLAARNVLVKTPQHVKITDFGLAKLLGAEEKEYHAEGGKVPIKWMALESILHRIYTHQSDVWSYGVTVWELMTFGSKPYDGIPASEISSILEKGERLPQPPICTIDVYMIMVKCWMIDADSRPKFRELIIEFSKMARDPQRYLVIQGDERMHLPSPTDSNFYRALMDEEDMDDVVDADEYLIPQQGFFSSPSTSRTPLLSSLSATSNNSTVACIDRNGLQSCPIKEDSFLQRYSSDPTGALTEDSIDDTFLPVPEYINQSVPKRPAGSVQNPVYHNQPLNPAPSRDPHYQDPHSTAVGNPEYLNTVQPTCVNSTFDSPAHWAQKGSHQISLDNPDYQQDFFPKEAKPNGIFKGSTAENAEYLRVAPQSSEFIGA
Chain of Epidermal growth factor receptor (Homo sapiens), P00533 [T790M] (P00533 whole entry T790M): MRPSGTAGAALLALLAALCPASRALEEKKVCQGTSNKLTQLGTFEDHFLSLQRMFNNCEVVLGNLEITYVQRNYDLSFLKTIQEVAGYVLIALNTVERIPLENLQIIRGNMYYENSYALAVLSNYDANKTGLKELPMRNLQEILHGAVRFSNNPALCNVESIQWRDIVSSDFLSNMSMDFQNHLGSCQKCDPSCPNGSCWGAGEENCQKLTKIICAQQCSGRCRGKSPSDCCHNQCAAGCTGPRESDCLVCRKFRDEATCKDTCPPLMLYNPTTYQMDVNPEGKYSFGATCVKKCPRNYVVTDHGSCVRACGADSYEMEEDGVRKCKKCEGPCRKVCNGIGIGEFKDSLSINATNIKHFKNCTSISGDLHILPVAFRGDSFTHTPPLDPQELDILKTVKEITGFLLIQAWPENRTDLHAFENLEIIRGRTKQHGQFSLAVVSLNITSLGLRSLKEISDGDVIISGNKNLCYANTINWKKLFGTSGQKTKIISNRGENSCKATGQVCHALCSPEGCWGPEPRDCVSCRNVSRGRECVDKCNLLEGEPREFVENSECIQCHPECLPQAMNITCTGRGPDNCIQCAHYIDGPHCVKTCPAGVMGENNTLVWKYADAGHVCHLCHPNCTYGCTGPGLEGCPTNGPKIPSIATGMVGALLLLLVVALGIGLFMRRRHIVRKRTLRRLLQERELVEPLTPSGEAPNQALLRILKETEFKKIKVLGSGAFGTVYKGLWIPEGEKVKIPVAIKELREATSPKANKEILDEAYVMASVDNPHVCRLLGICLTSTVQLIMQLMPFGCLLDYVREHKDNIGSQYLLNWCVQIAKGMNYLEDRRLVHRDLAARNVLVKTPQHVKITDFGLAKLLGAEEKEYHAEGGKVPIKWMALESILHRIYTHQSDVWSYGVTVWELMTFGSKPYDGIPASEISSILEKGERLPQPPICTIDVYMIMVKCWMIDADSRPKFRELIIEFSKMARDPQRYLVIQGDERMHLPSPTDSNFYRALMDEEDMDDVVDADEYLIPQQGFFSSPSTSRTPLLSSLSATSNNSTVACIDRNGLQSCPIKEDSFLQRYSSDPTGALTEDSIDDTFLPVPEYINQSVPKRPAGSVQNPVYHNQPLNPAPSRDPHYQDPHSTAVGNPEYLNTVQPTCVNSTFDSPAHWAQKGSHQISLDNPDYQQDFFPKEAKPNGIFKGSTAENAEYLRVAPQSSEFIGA

A word on the inhibition: it is the drop in the measured response relative to a control, in per cent. For `COc1cc(C)c(N(C)C(=O)CN(C)C)cc1Nc1nc(Nc2cccc(F)c2C(N)=O)c2cc[nH]c2n1`, the inhibition in experiment [1] is -1.53%; in [2], 0.29%; in [3], 0.56%; in [4] it was -4.88%; in experiment [5], -1.47%; in [6] it was -1.11%. Also, the inhibition in experiment [7] was 1.56%; in experiment [8], 1.84%; in experiment [9] it was -2.41%; in [10], 0.93%; in experiment [11], 1.09%; in experiment [12] it was -0.19%. For the same compound, the inhibition is 1.92% in experiment [13]; -2.68% in experiment [14]; -4.61% in experiment [15]; -1.1% in [16]; -3.2% in experiment [17]; 3.77% in experiment [18]. Moreover, the inhibition in experiment [19] was -1.31%; in [20], 2.81%.

As to `C/C(Nc1ccc(S(N)(=O)=O)cc1)=C1/C(=O)Nc2ccccc21`, the inhibition is -4% in experiment [1]; -0.09% in experiment [2]; 0.07% in experiment [3]; -1.34% in [4]; 2.48% in experiment [5]; -0.73% in experiment [6]. For the same compound, the inhibition in [7] is 0.1%; in experiment [8], 0.08%; in experiment [9], 0.01%; in experiment [10], -0.56%; in experiment [11] it was 0.03%; in [12], -0.46%. For the same compound, the inhibition in experiment [13] was -1.66%; in experiment [14], -4.14%; in experiment [15], -3.36%; in experiment [16], -8.6%; in [17], -1.74%; in experiment [18], -4.44%. Moreover, the inhibition was -2.02% in experiment [19] and -3.98% in experiment [20].

Regarding `NC(=O)Cc1ccccc1Oc1nccc(-c2c(-c3ccc(F)cc3)ncn2C2CCNCC2)n1`, the inhibition is 0.29% in experiment [1]; 0.48% in [2]; 0.75% in experiment [3]; 2.22% in [4]; 4.51% in experiment [5]; 2.34% in [6]. In addition, the inhibition is 8.03% in experiment [7]; 1.25% in [8]; -0.04% in experiment [9]; 0.99% in experiment [10]; 0.65% in experiment [11]; 0.76% in experiment [12]. The inhibition was 4.08% in [13]; -0.02% in [14]; -0.27% in experiment [15]; 2.08% in experiment [16]; 3.17% in [17]; 5.89% in experiment [18]. In addition, the inhibition in experiment [19] is -0.14%; in [20], 6.12%.

As for `COc1cc2ncn(-c3cc(OCCc4ccccc4)c(C(N)=O)s3)c2cc1OC`, the inhibition is 2.94% in experiment [1]; 0.75% in experiment [2]; 2.48% in experiment [3]; 7.08% in [4]; 7.65% in [5]; 2.45% in experiment [6]. Besides, the inhibition in experiment [7] was 9.43%; in experiment [8] it was 0.8%; in experiment [9], 0.3%; in [10] it was 0.19%; in [11] it was 0.49%; in [12], 0.55%. In addition, the inhibition in experiment [13] worked out at 4.9%; in experiment [14], 1.97%; in [15] it was 0.66%; in experiment [16], 3.06%; in experiment [17] it was 4.07%; in experiment [18] it was 4.63%. For the same compound, the inhibition in experiment [19] was determined as 3.61%; in experiment [20] it was 3.87%.

As to `CN(C)CCCNc1nccc(-c2c(-c3ccc(F)cc3)nn3cc(C(F)(F)F)ccc23)n1`, the inhibition in [1] is -0.64%; in experiment [2], 5.29%; in experiment [3] it was 11.1%; in experiment [4], -2.27%; in experiment [5], 1.24%; in [6] it was 0.77%. Also, the inhibition in experiment [7] is 2.36%; in experiment [8] it was 1.57%; in experiment [9], -2.56%; in [10] it was 1.53%; in experiment [11], -0.54%; in [12] it was 0.09%. In addition, the inhibition is 1.55% in [13]; -2.91% in experiment [14]; -2.04% in [15]; 0.03% in experiment [16]; 1.47% in experiment [17]; 7% in experiment [18]. Further, the values for the inhibition in experiment [19] and in experiment [20] were 9% and 8.88%, respectively.

Take `CN1CCN(CCCNc2nc3ccc(Oc4ccc(NC(=O)Nc5cc(C(F)(F)F)ccc5F)cc4)cc3[nH]2)CC1`: the inhibition in [1] was -3.31%; in experiment [2], 73.9%; in experiment [3], 83.6%; in [4], -3.44%; in experiment [5], 0.24%; in experiment [6], 1%. Further, the inhibition is 0.13% in [7]; 0.67% in experiment [8]; -4.02% in [9]; 0.51% in experiment [10]; -2.83% in experiment [11]; -0.44% in experiment [12]. The inhibition in experiment [13] was -4.26%; in [14], -3.26%; in experiment [15] it was 2.37%; in experiment [16], -0.6%; in experiment [17] it was -0.47%; in [18], 6.02%. For the same compound, the inhibition in experiment [19] was 25.9%; in [20] it was 9.54%.

Turning to `Cc1ccc(C(=O)NC2CCC2)cc1-c1ccc(C(=O)NCC2CC2)cc1`, the inhibition in [1] turned out to be 0.62%; in experiment [2], 0.33%; in [3], 1.1%; in experiment [4], 10.4%; in experiment [5], 7.15%; in [6], 3.77%. Moreover, the inhibition was 4.05% in experiment [7]; 4.21% in experiment [8]; 4.15% in [9]; 1.73% in experiment [10]; -0.05% in experiment [11]; 0.49% in experiment [12]. Further, the inhibition is 1.53% in [13]; 0.5% in experiment [14]; 0.07% in [15]; 2.96% in [16]; 4.24% in experiment [17]; 4.02% in experiment [18]. Further, the inhibition in experiment [19] came to 0.68%; in experiment [20], 6.98%.
